PubChem BioAssay AID1851 (National Center for Advancing Translational Sciences (NCATS), 2009)
Values joined by “and” are separate entries in the source; they are usually repeats but may differ in a detail not shown here. Equal values may be shown once. About 5,100 (32%) of roughly 16,000 compounds were called active. About 25% were inconclusive and are not listed. The call rests on the fitted dose curve; in most records, active means well fitted curve in the direction sought with a large enough effect; inconclusive means small, poorly fitted or top-dose-only effect, or effect the other way; inactive means no such curve, though single readings can be large or run the other way. This is one part of the list. Square brackets hold non-standard residues; d marks the D form. Peptide text beside a SMILES is read from it. * marks the point of attachment. ξ: configuration not given here. Cbz = O=C(OCc1ccccc1)*; PhAc = O=C(Cc1ccccc1)*; OBn = c1ccc(CO*)cc1; ξA = CC(N)C(=O)O

biological target: Cytochrome P450 3A4 (Homo sapiens) (UniProt P08684); experiment: Cytochrome panel assay with activity outcomes; conditions: recombinant CYP, pro-luciferin dealkylation, luminescence, p450-cyp3a4; series mostly up to 57.1 µM
On the % scale 0 is the no-effect control and ±100 the full control effect.

Cytochrome P450 3A4 (Homo sapiens), sequence (P08684 whole entry, looked up): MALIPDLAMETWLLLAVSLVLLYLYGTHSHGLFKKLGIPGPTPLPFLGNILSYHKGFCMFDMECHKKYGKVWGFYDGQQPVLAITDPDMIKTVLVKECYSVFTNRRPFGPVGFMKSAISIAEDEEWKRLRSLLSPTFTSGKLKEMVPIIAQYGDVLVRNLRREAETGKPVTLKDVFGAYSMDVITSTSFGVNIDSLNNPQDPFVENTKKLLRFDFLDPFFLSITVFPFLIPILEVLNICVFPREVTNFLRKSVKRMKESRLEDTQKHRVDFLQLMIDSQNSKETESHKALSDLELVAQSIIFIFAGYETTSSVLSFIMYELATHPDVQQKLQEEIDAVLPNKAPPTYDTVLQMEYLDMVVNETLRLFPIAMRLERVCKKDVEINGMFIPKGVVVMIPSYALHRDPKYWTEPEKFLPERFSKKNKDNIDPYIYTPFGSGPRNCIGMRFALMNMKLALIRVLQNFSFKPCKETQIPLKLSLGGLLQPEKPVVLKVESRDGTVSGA

Row | SMILES | AC50 | activity, negative = inhibition
1 | COc1ccc(Oc2ncc3nc(C)c(=O)n(-c4ccccc4)c3n2)cc1 | 5.01 µM (active) | –
2 | O=C(Nc1nccs1)C1Cc2ccccc2CN1S(=O)(=O)c1ccc(F)cc1 (configuration not stated) | 3.16 µM (active) | –
3 | CCOC(=O)c1c(NC(=S)NC(=O)c2cnn(CC)c2)sc2c1CCC(C)C2 (configuration not stated) | inactive | –
4 | CCN1CCN(C(c2ccccn2)c2c(NC(=O)c3ccccc3)sc(C)c2C)CC1 (configuration not stated) | 8.91 µM (active) | –
5 | Cc1ccc(C(=O)N/N=C\c2ccc[nH]2)cc1[N+](=O)[O-] | – | 16.8% [at 2.29 µM] (inactive)
6 | CCOC(=O)Cc1csc(NC(=O)c2c(-c3c(Cl)cccc3Cl)noc2C)n1 | – | -21.4% [at 2.29 µM] (inactive)
7 | CS(=O)(=O)N1CCC2(CC1)CN(c1ccc(-c3ccccc3)cc1)C2 | inactive | –
8 | C=CCn1c(SCc2ccccc2)nc2scc(-c3ccc(C)o3)c2c1=O | inactive | –
9 | CN(C)CCCO[C@H]1[C@H]([C@H](O)CO)O[C@H]2OC(C)(C)O[C@@H]21 | inactive | –
10 | FC(F)(F)c1cc(CN2CC3(CCNCC3)C2)cc(C(F)(F)F)c1 | inactive | –
11 | COc1cc(-c2nc3ccccn3c2/N=C/c2ccccc2)ccc1O | 7.08 µM (active) | –
12 | CC1=C(C(N)=O)C(c2ccccc2)n2nc(-c3ccncc3)nc2N1 (configuration not stated) | 11.2 µM (active) | –
13 | COc1ccc(CNc2cc(-c3cccnc3)ncn2)c(OC)c1 | 1.58 µM (active) | –
14 | CC(C)(C)c1ccc(C(=O)N2CCC(C(=O)NCCC3=CCCCC3)CC2)cc1 | – | -5.78% [at 2.29 µM] (inactive)
15 | FC(F)(F)c1cc(C(F)(F)F)c2ccc(N/N=C/c3cccc(Cl)c3)nc2n1 | inactive | –
16 | COc1ccc(-c2cc(C3CCN(c4ccc(C(C)=O)cc4[N+](=O)[O-])CC3)[nH]n2)cc1 | 4.47 µM (active) | –
17 | COCC(=O)N1CCC2(CCCN(C(=O)Nc3cccc(F)c3)C2)CC1 | inactive | –
18 | O=C(c1ccccc1)c1ccc(OCCn2cnc3ccccc3c2=O)cc1 | – | 26.6% [at 2.29 µM] (inactive)
19 | COc1ccc(C2CC(C(F)(F)F)n3nc(C(=O)N(C)Cc4cn(C)nc4C)c(Cl)c3N2)cc1 (configuration not stated) | 2.51 µM (active) | –
20 | COc1cc([N+](=O)[O-])ccc1NC(=O)CCCOc1cccc(C)c1 | 5.01 µM (active) | –
21 | N#CCCn1c(=O)cnc2cnc(N3CCOCC3)nc21 | inactive | –
22 | Cn1c(C(=O)O)c(CC(=O)NCC2COc3ccccc3O2)c2ccccc21 (configuration not stated) | – | -8.31% [at 11.4 µM] (inactive)
23 | CC1=NN(c2ccccc2)C(=O)C1C(=O)c1ccc(Cl)cc1 (configuration not stated) | inactive | –

Row | SMILES | AC50 | activity, negative = inhibition
24 | COc1ccc(C(=O)c2ccc(OC)c(OC)c2)cc1OC | 15.8 µM (active) | –
25 | Cc1cccc(C(=O)Nc2nnc(-c3ccc(C(C)(C)C)cc3)s2)c1 | inactive | –
26 | CN(C)C(=O)c1ccc(-c2nc(NCc3cccnc3)c3ccccc3n2)cc1 | 12.6 µM (active) | –
27 | C[C@@H](C(=O)Nc1ccc2ccccc2c1)[C@@H]1C[C@@]1(C)[C@@H](NC(=O)OCc1ccccc1)c1ccccc1 | 7.94 µM (active) | –
28 | Cn1c(=O)c2[nH]c([C@@H]3CC(=O)C[C@H](c4nc5c([nH]4)c(=O)n(C)c(=O)n5C)N3)nc2n(C)c1=O | – | 2.95% [at 11.4 µM] (inactive)
29 | CCn1c(-c2ccc(N(C)C)cc2)nc2ccccc21 | 10 µM (active) | –
30 | CCOC(=O)c1cc2c(C(F)(F)F)cc(-c3ccccc3)nc2o1 | – | -1.96% [at 2.29 µM] (inactive)
31 | Clc1ccc(CSc2nnc(-c3sccc3-n3cccc3)o2)cc1 | 6.31 µM (active) | –
32 | Cc1ccccc1-c1nc(N2CCN(C)CC2)c2ccccc2n1 | 20 µM (active) | –
33 | COc1ccccc1CNc1ccnc(-c2ccccc2C(F)(F)F)n1 | 12.6 µM (active) | –
34 | CC1=NN(c2ccccc2)C(=O)/C1=C\c1c(C)[nH]n(-c2ccccc2)c1=O | inactive | –
35 | COc1ccccc1CNc1nc(-c2ccc(N(C)C)cc2)nc2ccccc12 | 3.16 µM (active) | –
36 | O=C(NNC(=O)c1ccccc1O)c1ccc(Cl)cc1 | inactive | –
37 | COc1cccc(C(=O)n2c(SC)nc3cc4c(cc32)OCCO4)c1 | inactive | –
38 | O=C(Nc1ccccc1C(=O)Nc1ccc2c(c1)OCO2)c1ccco1 | 1.26 µM (active) | –
39 | COc1ccc(C(=O)NCc2ccc(-c3nc4ccccc4s3)cc2)cc1 | 2.51 µM (active) | –
40 | COc1cc(-c2nnc(SCC(=O)Nc3ccc4c(c3)OCCO4)o2)cc(OC)c1OC | 8.91 µM (active) | –
41 | C/C(CCC(=O)OC[C@@H]1O[C@H](C#Cc2ccccc2)C=C[C@@H]1Oc1ccc(C)cc1)=N/OC[C@@H](O)[C@H]1O[C@H]2OC(C)(C)O[C@H]2[C@@H]1O | 3.98 µM (active) | –
42 | C[N+](C)(CCCOc1ccccc1)c1ccccc1 | inactive | –
43 | CN(C)CC(O)COc1ccc(C(C)(C)c2ccc(OCC(O)CN(C)C)cc2)cc1 (configuration not stated) | inactive | –
44 | NC(N)=NC(N)=Nc1ccccc1 (tested in a mixture with another compound) | – | -12.3% [at 11.4 µM] (inactive)
45 | COc1ccc([C@@H](C)c2cc3c(cc2O)OCO3)cc1 | 2.51 µM (active) | –
46 | CO[C@H]1C[C@@H]2C[C@H](O)C[C@@H](CC(=O)O[C@@H](/C=C\CC(C)C)C[C@@H]3CC[C@H](C)[C@@H](C1)O3)O2 | – | -7.29% [at 11.4 µM] (inactive)

Row | SMILES | AC50 | activity, negative = inhibition
47 | CCC1CCc2c(c3ccccc3[nH]c2=O)O1 (configuration not stated) | – | -20.1% [at 2.29 µM] (inactive)
48 | N#CC(=C(/N)Sc1ccccc1N)/C(C#N)=C(/N)Sc1ccccc1N | 316 nM (active) and 3.16 µM (active) | –
49 | COc1ccccc1-c1nccc(NCc2ccccc2)n1 | 15.8 µM (active) | –
50 | Cc1ccc(C2/C(=C(/O)c3ccc(Cl)cc3)C(=O)C(=O)N2CC2CCCO2)o1 (configuration not stated) | inactive | –
51 | Cc1cccc(NC(=O)CSc2nc3ccccc3c3nc(CCc4c(C)n[nH]c4C)nn23)c1 | 3.55 µM (active) | –
52 | CSc1nc(-c2ccc(C)cc2)nc(C(Cl)Cl)n1 | inactive | –
53 | CCCCNC(=O)NC1C(NC(=O)NCCCC)N(C)C(=O)N1C (configuration not stated) | inactive | –
54 | Cn1cnc([N+](=O)[O-])c1Sc1nc(N)nc2c1ncn2[C@H]1C[C@H](O)[C@@H](CO)O1 | – | -4.33% [at 11.4 µM] (inactive)
55 | c1ccc(-c2nc3ccccn3c2NCc2ccc3c(c2)OCO3)cc1 | 0.501 µM (active) | –
56 | c1ccc(-c2nc(N3CCCCCC3)nc(-n3ccnc3)n2)cc1 | 0.708 µM (active) | –
57 | CC1(C)CC(=O)C2=C(C1)Nc1cc3c(cc1C2c1ccc(F)cc1)OCO3 (configuration not stated) | 1 µM (active) | –
58 | Cc1nc2c(ccc3nc(NC(=O)c4ccc5c(c4)OCCO5)sc32)s1 | 6.31 µM (active) | –
59 | O=C(O)CN(CCN(CC(=O)O)CC(=O)O)CCN(CC(=O)O)CC(=O)O | inactive | –
60 | COc1ccc(NC(=O)CC#N)cc1OC | inactive | –
61 | CC1=C(C(=O)O)N2C(=O)C(NC(=O)c3ccn(C)n3)C2SC1 (configuration not stated) | inactive | –
62 | CCn1c(C)[n+](CCCS(=O)(=O)[O-])c2cc(Cl)c(Cl)cc21 | inactive | –
63 | CC1CCCC(C)N1CCNC(=O)Cn1nc(-c2ccccc2)ccc1=O (configuration not stated) | inactive | –
64 | CN1CCN(c2ncc3nc(CCc4ccccc4)c(=O)n(Cc4ccc(F)cc4)c3n2)CC1 | 5.01 µM (active) | –
65 | C/C(=N/NC(=O)Cc1cccn1C)c1ccccc1 | inactive | –
66 | NS(=O)(=O)c1ccc(CCNC(=O)C2CCCN2C(=O)OCc2ccccc2)cc1 (configuration not stated) | 12.6 µM (active) | –
67 | O=C1c2ccccc2C(=O)N1CCCCN(C(=O)c1ccc([N+](=O)[O-])cc1)c1ccc(Cl)cc1 | 25.1 µM (active) | –
68 | Cc1cc(C)cc(C(=O)N(NC(=O)Nc2ccc(Cl)cc2)C(C)(C)C)c1 | 15.8 µM (active) | –
69 | Cc1cccc(C)c1NC(=O)C[N+](C)(C)C | inactive | –

Row | SMILES | AC50 | activity, negative = inhibition
70 | C[N+]1(C)CCC(OC(=O)C(c2ccccc2)c2ccccc2)CC1 | inactive | –
71 | CC(C)(C)c1nc(SCC(=O)Nc2ccc3c(c2)OCCO3)c2ccccc2n1 | 7.08 µM (active) | –
72 | O=C(CNC(=O)Cc1ccccc1)NCC(=O)OCc1ccccc1 (PhAc-Gly-Gly-OBn) | inactive | –
73 | O=C(O)C[C@H](S)C(=O)O | – | -4.75% [at 11.4 µM] (inactive)
74 | COc1ccc(Cc2nnc(NC(=O)c3ccco3)s2)cc1 | inactive | –
75 | CCCCCC(=O)Nc1cc2[nH]c(=O)cc(COC)c2cc1C | inactive | –
76 | c1csc(CNc2ccnc(-c3ccc4c(c3)OCO4)n2)c1 | 1 µM (active) | –
77 | CCN(CC)C(=O)N1CCN(C)CC1 | inactive | –
78 | CN(Cc1ccccc1)c1nc(-c2ccc([N+](=O)[O-])cc2)nc2ccccc12 | 1.12 µM (active) | –
79 | C/C(=N\OC(=O)c1ccccc1)c1cc(-c2ccc(Cl)cc2)no1 | inactive | –
80 | CN(Cc1ccco1)c1ccnc(-c2cccc(NS(C)(=O)=O)c2)n1 | 6.31 µM (active) | –
81 | COc1ccc([C@@H](Nc2ncccn2)c2cc3c(cc2O)OCO3)cc1 | 2.51 µM (active) | –
82 | CC/C(O)=C(\C#N)c1nnc2n1CCCCC2 | inactive | –
83 | Nc1nc(-c2cccc([N+](=O)[O-])c2)cc(-c2cc(-c3cccc([N+](=O)[O-])c3)nc(N)n2)n1 | – | -1.01% [at 11.4 µM] (inactive)
84 | CNC(=O)C(=O)NCCc1ccc(Cl)cc1 | inactive | –
85 | CN[C@H](CC(=O)O)C(=O)O | inactive | –
86 | COC(=O)CNC(=O)C(C)NC(=O)CNC(=O)OCc1ccccc1 (stereo not drawn) (Cbz-Gly-[ξA]-Gly-OMe) | – | -0.615% [at 2.29 µM] (inactive)
87 | O=C(c1cc(C(F)(F)F)cc(C(F)(F)F)c1)N1CCC[C@@]2(CCN(c3ccncc3)C2)C1 | 6.31 µM (active) | –
88 | CCC/C=C(\CCC)C(NC(=O)c1cccs1)c1ccc(C(=O)OC)cc1 (configuration not stated) | 1.26 µM (active) | –
89 | CC(=O)OC[C@H]1O[C@@H](O/N=C2/[C@H]3O[C@@H]3[C@@H](O)[C@H]3[C@H]2CCn2c(=O)n(-c4ccccc4)c(=O)n23)[C@H](OC(C)=O)[C@@H](OC(C)=O)[C@@H]1OC(C)=O | – | -17.4% [at 11.4 µM] (inactive)
90 | CNCCCCCCCCSc1nc(C(C)C)ccc1C(=O)c1cccs1 | 2.51 µM (active) | –
91 | CCOC(=O)C1=C(C)NC(=S)NC1c1cccc(O)c1 (configuration not stated) | 1 µM (active) | –
92 | CCOc1ccc(-n2ccnc2SCC(=O)Nc2nnc(C)s2)cc1 | 14.1 µM (active) | –
